# ROMK mod = modulates human ROMK potassium channel activity; P48048; Tet-inducible ROMK, thallium flux fluorescence; actives lie on both sides; B-score at 10 µM; actives 2% (n = 130,000);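 active means signal ratio slope over the read window, or its plate-corrected B-score, at least 3 SD from the plate mean, either direction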;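 further: B-score of the F/F0 ratio slope over 7 to 12 s after thallium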
# Target sequence (P48048 whole entry, looked up): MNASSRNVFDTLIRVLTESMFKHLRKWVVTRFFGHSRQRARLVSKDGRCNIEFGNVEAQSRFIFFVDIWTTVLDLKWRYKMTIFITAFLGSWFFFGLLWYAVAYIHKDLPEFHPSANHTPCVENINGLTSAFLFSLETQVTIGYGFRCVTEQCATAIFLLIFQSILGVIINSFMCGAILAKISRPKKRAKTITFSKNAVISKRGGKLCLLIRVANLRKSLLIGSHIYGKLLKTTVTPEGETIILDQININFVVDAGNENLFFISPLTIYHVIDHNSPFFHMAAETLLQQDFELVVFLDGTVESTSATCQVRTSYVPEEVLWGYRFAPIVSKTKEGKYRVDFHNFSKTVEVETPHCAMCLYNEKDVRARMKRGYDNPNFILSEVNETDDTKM
# L major viab = inhibitors of Leishmania major promastigote growth; Leishmania major promastigotes, resazurin fluorescence viability; inhibition, % at 10 µM; actives 9% (n = 200,000); AID 1063; in the data active means inhibition above about 50%;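 further: promastigotes grown with compound for 44 hours at 28 °C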
# Calpain2 inh = inhibitors of pig calpain II; inhibition, % at 16 µM; purified calpain II, fluorogenic peptide substrate, 30 min; actives 0.37% (n = 220,000);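 active means inhibition above about 50%, limit read from the data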
# KCC2 mod = modulators of human KCC2 chloride dependent transport; Q9H2X9; KCC2 cells, thallium flux FluoZin-2 fluorescence; B-score of Tl+ flux slope (higher = more flux/activation; lower = inhibition) at 10 µM; actives 2.2% (n = 190,000);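 active means thallium flux slope and its plate-corrected score both differing from the plate sample mean at a set confidence after two filtering rounds, in either direction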;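 further: slope of fluorescence scaled to starting intensity during 10 to 20 s after thallium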
# WT yeast gro inh = growth inhibition of WT yeast, mitochondrial fusion screen; mitochondrial fusion phenotypic screen, WT strain; inhibition, % at 10 µM; actives 2.1% (n = 190,000); AID 1362; in the data active means inhibition above about 58%; tested in S. cerevisiae
# * marks the source's active call; other numbers are inactive results; i = inactive; x = no result given. Compounds with a hit are over-represented: about 12% of the library has one in this group of screens.
SMILES,ROMK mod,L major viab,Calpain2 inh,KCC2 mod,WT yeast gro inh
OC(COc1ccc(OCc2ccccc2)cc1)CN1CCCCC1 (stereo not given),x,96*,-28,-0.46,11
COC(=O)Cc1ccc(NC(=S)NCCSc2ccc(C)cc2)cc1,-0.43,3,30,1.4,68*
N#CCN1CCC2(O)CCCCC2C1c1ccc2c(c1)OCO2 (stereo not given),x,x,1,-0.43,x
CC(c1nnnn1C(C)(C)C)N(Cc1cccnc1)Cc1ccccc1Cl (stereo not given),-1.1,96*,-4,0.56,17
O=c1nc2n(c3sc4c(c13)CCC4)Cc1ccccc1-2,x,x,x,x,12
CC(=O)Oc1ccc(C(=O)Cc2ccc3ccccc3n2)c(O)c1C,x,-5,20,0.45,7
Cc1cccc(C2c3[nH]c4ccccc4c3CCN2C(=O)c2cc(CC(C)C)nc(C)n2)n1 (stereo not given),-0.31,46,-22,-0.13,20
Fc1ccccc1COc1ccccc1/C=N/Nc1nc(N2CCCC2)nc(N2CCCC2)n1,x,50*,-4,0.13,10
COc1cccc(CSc2nc3cc4c(cc3cc2C)OCCO4)c1,0.17,57*,18,0.99,28
Cc1ccc(C)c(NC(=S)NNC(=O)c2csc3c2CCCC3)c1,-0.73,1,25,79*,34
O=C(CSc1nnc2n1CCCN2C(=S)Nc1ccc(Cl)cc1)c1ccccc1,x,2,13,0.94,65*
COc1cc(/C=C2/CCC/C(=C\c3cc(O)c(OC)c(Cl)c3)C2=O)cc(Cl)c1O,x,91*,-58,0.18,x
Cc1ccccc1-n1nnnc1SCC(=O)NCC1CCCO1 (stereo not given),0.014,-1,19,1.1,3
COc1ccc(CCNC(=O)CC(NC(=O)c2ccccc2Cl)c2ccccc2)cc1 (stereo not given),x,75*,7,-0.97,-7
CCCCCCC(=O)Nc1nc(C)c(-c2csc(Nc3ccc(Cl)cc3)n2)s1,x,52*,-12,0.032,-4
Cc1cc(Br)ccc1NC(=O)CNC(=O)CN1C(=O)NC2(CCCCCC2)C1=O,x,-5,-8,x,-6
CC(=O)OCCCNc1cc(Sc2nc3ccccc3s2)c2nonc2c1[N+](=O)[O-],x,65*,-1,0.47,97*
COc1nc(SC)nc(Cl)c1Cc1ccc(OC(C)C)cc1,1.5,66*,5,-0.4,59*
COCCN(C(=O)CC1C(=O)NCCN1CC(c1ccccc1)c1ccccc1)C(C)C (stereo not given),0.8,-7,12,x,-10
Cc1ccc(CNC(=O)COC(=O)[C@@H]2CC(O)CN2S(=O)(=O)c2ccc3c(c2)OCCO3)cc1 (stereo not given in full),-2.1,-2,2,-0.71,-5
CCNC(=S)N1CCc2ccccc2C1,-0.59,0,-18,-0.31,-14
CC(C)(C)c1ccc(-c2noc(CCC(=O)NCC3CCCO3)n2)cc1 (stereo not given),0.5,7,-13,x,-6
COc1ccc(CCN2C(=O)c3[nH]nc(-c4ccccc4O)c3C2c2ccccc2)cc1OC (stereo not given),1.7,60*,-18,x,-3
Cc1ccc(C)n1-c1ncn[nH]1,x,-3,-43,x,-6
Cc1ccc2nc(NNC(=O)c3ccc(S(=O)(=O)N4CCc5ccccc5C4)cc3)sc2c1,0.12,100*,-67,-0.67,-2
SMILES,ROMK mod,L major viab,Calpain2 inh,KCC2 mod,WT yeast gro inh
COc1ccc(C)cc1S(=O)(=O)Nc1ccc(F)cc1,x,31,0,0.039,62*
Cc1cccc(Oc2cc(NC(=O)Cn3cnc([N+](=O)[O-])n3)cc([N+](=O)[O-])c2)c1,-0.51,100*,25,-0.32,-23
O=c1/c(=C/c2ccccn2)sc2nc3ccccc3n12,0.29,11,-25,x,0
Cc1cccc(Nc2ccccc2C(=O)O)c1C,x,9,5,-0.75,-29
O=C(NC(=S)Nc1ccccc1N1CCOCC1)c1ccc([N+](=O)[O-])cc1,0.0044,40,10,0.45,-4
O=C(COc1ccc(Cl)c(Cl)c1)NN1C(=O)C2C(C1=O)C1C=CC2C12CC2 (stereo not given),x,2,-11,0.38,5
CCC1CCCCN1C1Sc2ccc(C(=O)OC)cc2NC1=O (stereo not given),0.48,100*,19,-0.083,-50
COc1ccc(Cn2nnnc2C(c2cccs2)N2CCSCC2)cc1 (stereo not given),-0.32,48,-3,x,26
CCOC(=O)C1=C(C)NC2=C(C(=O)c3ccccc32)C1c1cccnc1 (stereo not given),-0.065,82*,-5,1.7,9
O=C(Nc1ccccc1)Nc1ccc(Cl)c([N+](=O)[O-])c1,-1.2,53*,-1,-1.5,82*
Cc1ccccc1C(=O)NC1CCN(Cc2nnnn2CCc2ccccc2)CC1,x,2,21,x,5
Cc1ccc(NS(=O)(=O)c2ccc(C3CCCCC3)cc2)cc1,0.43,13,39,0.18,80*
COc1ccc(OC)c(-c2csc(NC(=O)c3ccc(OCC4CCCO4)cc3)n2)c1 (stereo not given),x,42,-164,-0.82,-12
CCOC(=O)CCc1c(C)nc(SCCN2CCCC2)c(C#N)c1C,x,81*,2,0.16,9
O=C(CSc1nnc(-c2ccccc2)c(-c2ccccc2)n1)Nc1ncc(Cl)cc1Cl,x,41,-35,-0.1,36
CC(=O)c1ccc(NC(=O)C2CC(=O)N(C(C)C)C2)cc1 (stereo not given),-0.043,-6,-2,-0.0024,1
COc1ccccc1C(=O)C1CCCN(C(=O)Nc2ccccc2F)C1 (stereo not given),-0.88,-1,-10,x,1
CCNCCNc1ccc(Cl)cc1[N+](=O)[O-],x,60*,x,0.87,x
Cc1ccc(CSc2nnc(-c3ccccc3N)c(=O)[nH]2)cc1,0.22,-7,0,0.33,63*
Cc1ccc(S(=O)(=O)c2cc3c(=O)n4ccccc4nc3n(Cc3ccco3)c2=N)cc1,-1,62*,i,-0.97,1
C=CCc1cccc(CNc2nc3ccccc3n2C(C)C)c1O,0.45,48,3,1.4,70*
Cc1cc(C)c2cccc(N)c2n1,0.93,-5,9,-0.22,5
CC(C)(C)C1CCC(OCC(O)CN2CCN(c3ccccc3)CC2)CC1 (stereo not given),x,91*,22,-0.2,-9
CN(Cc1nc(-c2cnccn2)no1)CC1CCN(Cc2ccccc2)CC1,0.062,91*,-14,1.2,-4
COc1ccc(N2CCN(C(CNC(=O)C(=O)NCCc3c[nH]c4ccccc34)c3ccco3)CC2)cc1 (stereo not given),-0.0082,65*,-4,0.21,13
CN(C)S(=O)(=O)c1ccc(N2CCCC2)c(C(=O)Nc2nc(-c3ccc(F)cc3)cs2)c1,0.015,98*,-2,-4.7,-37
CCSc1nc(N2CCOCC2)c2c(c1C#N)CCCC2,x,-5,-2,x,-15
CCOC(=O)c1sc(S(C)(=O)=O)c2c1CC(C)(C)C/C2=N/O,x,x,-4,0.29,x
